Experimental data: PubChem BioAssay AID720519 (National Center for Advancing Translational Sciences (NCATS), 2013)
Records with an inconclusive call do not appear. Activity calls are given as the source filed them. The call rests on the fitted dose curve; in most records, active means well fitted activation curve with a large enough effect; inconclusive means small, poorly fitted or top-dose-only effect; inactive means flat fitted curve, though single readings scatter.

assay: qHTS for Inhibitors of Cell Surface uPA Generation: Confirmatory Assay for Cherry-picked Compounds; conditions: cell surface uPA activity generation, qHTS confirmation; series mostly up to 115 µM
Procedure, shortened: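 RAW 264.7 cells at 4000/well, incubated overnight, then treated with compounds. After 24 h at 37 C, viability was read by ATPlite luminescence. An increase in signal indicates blocked uPA-dependent LF entry.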

Potency, inactive:
O=C1CC(/C=C/c2ccc(Cl)cc2)=Nc2ccccc2N1
Cc1ccc(S(=O)(=O)N2CCC(C)CC2)cc1
COC(=O)COc1cc2ccccc2cc1C(=O)Nc1ccccc1
CCOC(=O)C1CCN(C(=O)COC(=O)c2c(C)c(CC)nc3ccccc23)CC1
N/C(=N/OC(=O)c1ccccc1F)c1nonc1N
N#CCCN(C(=O)COC(=O)c1ccc2c(c1)NC(=O)CS2)c1ccc2c(c1)OCCO2
Brc1ccsc1/C=N/Nc1ccccc1
COc1ccc(CCNC(=O)Cn2cccc2C(=O)c2ccccc2)c(OC)c1
CCc1nc(SCC(N)=O)c2c(=O)n(C)c(=O)n(C)c2n1
CCCCn1c(=NC(=O)c2ccco2)c(C(=O)OCC)cc2c(=O)n3cccc(C)c3nc21
O=C(COC(=O)c1ccc2ncsc2c1)NCc1cccc(Cl)c1
Cc1ccc(C)c(NC(=O)CCN2CCN(c3ccccc3F)CC2)c1
O=C(Nc1ccnn1C1CCN(CCCC2CCCC2)CC1)c1ccccc1
Cc1cc2[nH]c(=O)c(=O)[nH]c2cc1S(=O)(=O)NC1CCC(C)CC1 (configuration not stated)
CSc1nc(N)nc2c1ncn2CC(=O)NCC1CCCO1 (configuration not stated)
CC1CCN(C2=C(NS(=O)(=O)c3ccc(Br)cc3)C(=O)c3ccccc3C2=O)CC1
Cc1ccc(C(=O)COc2cc(O)c3c(=O)cc(-c4ccccc4)oc3c2)cc1
CCOC(=O)CC(=O)CSc1nc2c(C)c(C)ccc2cc1C
O=C(CCCC(=O)N1CCN(c2ccccc2F)CC1)c1ccccc1
CC(=O)c1ccc(N=C2SCCCN2C(=O)C2CCCCC2)cc1
Cc1nnc2ccc(-c3ccc(NS(=O)(=O)c4ccc(Cl)s4)cc3)nn12
Nc1cc(=O)[nH]c(SCC(=O)Nc2cccc([N+](=O)[O-])c2)n1
